Reference: PubChem BioAssay (NCATS)
Results filed as inconclusive are left out. Unmarked numbers belong to inactive results. Active and inactive are the calls of the source. Calls follow the shape of the dose curve; as a rule, active = well fitted cell-killing curve with a large enough effect; inconclusive = small, poorly fitted or top-dose-only effect; inactive = no such curve, though single readings can be large or run the other way.

Experiment: qHTS of pediatric cancer cell lines to identify multiple opportunities for drug repurposing: Primary screen for Rh41 cells (AID 1347108); also: nearly all actives have a fitted effect of over 70% in size;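 as to activity change, negative = cytotoxic: luminescence drop marks cytotoxic hits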
Details: Rh41 rhabdomyosarcoma viability, CellTiter-Glo luminescence, 48 h; series mostly up to 46 µM; activity change, negative = cytotoxic: at the top concentration
In short: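 Plated cells (500-1,000 per well, growth media) were allowed to settle for 5 hours, treated with compound dilutions for 48 hours, then lysed with CellTiter-Glo for 15 min at room temperature before luminescence reading.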
Potency is read from the fitted curve at half-maximal effect.

Row | SMILES | activity change, negative = cytotoxic | Potency
1 | CC/C(=C(\c1ccccc1)c1ccc(OCCN(C)C)cc1)c1ccccc1 | 3.28% | 
2 | O=C1NCC2(CCN(CCc3ccccc3)CC2)O1 | 41.1% | 
3 | O=C1NC(=O)C(=Cc2ccc3nccnc3c2)S1 | -7.49% [at 16.1 µM] | 
4 | CC(C)(C)Cn1c(N)nc2ccc(-c3[nH]c(C(C)(C)C)nc3-c3ccc(F)cc3)nc21 |  | 18.7 µM (active)
5 | COc1ccc2cccc(CCNC(C)=O)c2c1 | 24.2% | 
6 | O=c1c(-c2ccc(O)cc2)coc2cc(OC3O[C@H](CO)[C@H](O)[C@H](O)[C@H]3O)cc(O)c12 (stereo partly drawn) |  | 8.33 µM (active)
7 | CCCCC1C(=O)N(c2ccccc2)N(c2ccccc2)C1=O | 0.45% | 
8 | O=c1c(-c2ccc(O)cc2)coc2cc(O)ccc12 | 25% | 
9 | COc1ccccc1N1CCN(CCCNc2cc(=O)n(C)c(=O)n2C)CC1 | 24.9% | 
10 | COc1cc2ncnc(-n3nc(-c4ccccn4)nc3N)c2cc1OC | -11.7% | 
11 | Cc1cccc(C)c1OCC(C)N (stereo not drawn) | 4.9% | 
12 | NC(=O)c1cccc(-c2cc(Nc3ccc(OC(F)(F)F)cc3)ncn2)c1 | -1.24% | 
13 | CCn1cc(C(=O)O)c(=O)c2ccc(C)nc21 |  | inactive
14 | O=C1C[C@@H](c2ccc(O)cc2)Oc2cc(O)cc(O)c21 | 7.36% | 
15 | COCCCCC(=NOCCN)c1ccc(C(F)(F)F)cc1 |  | 20.9 µM (active)
16 | c1ccc2c(Cc3c[nH]c4ccccc34)c[nH]c2c1 |  | 14.8 µM (active)
17 | CCCCCN(C)CCC(O)(P(=O)(O)O)P(=O)(O)O | 9.19% | 
18 | OC[C@@H](O)[C@H](O)[C@H](O)[C@@H](O)CO |  | inactive
19 | CC1(C)Cc2c(sc(NC(=S)NC(=O)c3ccccc3)c2C(=O)O)CO1 | 30.6% | 

Row | SMILES | activity change, negative = cytotoxic | Potency
20 | N[C@H](CSC(c1ccccc1)(c1ccccc1)c1ccccc1)C(=O)O | -10.6% | 
21 | CNC(=O)c1ccc2cc(C3(O)CCn4cncc43)ccc2c1 (stereo not drawn) | 19.6% | 
22 | Cn1c(N2CCCCS2(=O)=O)nc(C(=O)NCc2ccc(F)cc2)c(O)c1=O | 12.6% | 
23 | CC(=O)O[C@]1(C(C)=O)CC[C@H]2[C@@H]3C=C(Cl)C4=CC(=O)[C@@H]5C[C@@H]5[C@]4(C)[C@H]3CC[C@@]21C |  | 18.8 µM (active)
24 | CC(=O)CCCCn1c(=O)c2c(ncn2C)n(C)c1=O | 10.3% | 
25 | CC(=O)c1ccc(S(=O)(=O)NC(=O)NC2CCCCC2)cc1 | 26.8% | 
26 | CC(=O)N[C@@H](CS)C(=O)O | 27.7% | 
27 | NC[C@@H]1O[C@@H](O[C@H]2[C@@H](O)[C@H](O[C@@H]3[C@@H](O)[C@@H](N)C[C@H](N)[C@H]3O[C@H]3O[C@H](CN)[C@@H](O)[C@@H](O)[C@H]3N)O[C@H]2CO)[C@H](N)[C@@H](O)[C@@H]1O | 24.3% | 
28 | O=C(NCc1ccccc1)c1csc(Nc2ccncn2)n1 |  | 9.35 µM (active)
29 | CC(C)C[C@H](CC(=O)O)C(=O)N[C@@H](Cc1c[nH]c2ccccc12)C(=O)N[C@@H](C)c1ccccc1 | 6.16% | 
30 | CC(=Cc1ccccc1)C=C1SC(=S)N(CC(=O)O)C1=O | 26.2% | 
31 | O=C(O)c1cc(-c2ccccc2)nc2ccccc12 |  | inactive
32 | C[C@H](NC(=O)c1sccc1OCc1ccc(Cl)cc1)c1ccccc1 |  | 16.6 µM (active)
33 | CC=CC(=O)N(CC)c1ccccc1C | 21.2% | 
34 | N#Cc1ccc(NC(=O)Nc2ccccc2Br)c2n[nH]nc12 | 15.2% | 
35 | Cc1ccc(C(C)(O)c2nc3ccccc3s2)c(C)c1 (stereo not drawn) | 6.8% | 
36 | O=c1ccn([C@@H]2O[C@H](CO)[C@H](O)[C@H]2O)c(=O)[nH]1 | 26.3% | 
37 | NC1CCC(Nc2nc(Nc3ccc(C(=O)N4CCCCC4)cc3)c3ncn(-c4cccc(F)c4)c3n2)CC1 (stereo not drawn) | 14.6% | 
38 | C[N+](C)(C)CCCCCC[N+](C)(C)C | 24.8% | 
